Results reported in PubChem BioAssay (EPA / NIEHS).
Records with an inconclusive call do not appear. Active and inactive are the calls of the source. The calls were made as follows: active = hit-call score of the fitted dose curve at least 0.9, where 1 is the maximum; inconclusive = response in the unintended direction; inactive = score below 0.9.

target: Nuclear receptor subfamily 1 group I member 3 (Homo sapiens) (UniProt Q14994); test: ATG_CAR_TRANS: Attagene TRANS-FACTORIAL HepG2 Assay for human Constitutive Androstane Receptor (CAR) (AID 2282969); details: HepG2 Attagene TRANS-FACTORIAL CAR reporter;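 also: activators raise reporter mRNA above DMSO so AC50 marks induction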
Description: ATG_TRANS is a cell-based, multiplexed-readout assay that uses HepG2, a human liver cell line, with measurements taken at 24 hours after chemical dosing in a 24-well plate.ATG_CAR_TRANS is one of 30 assay component(s) measured or calculated from the ATG_TRANS assay. It is designed to make measurements of mRNA induction, a form of inducible reporter, as detected with fluorescence intensity signals by Reverse transcription polymerase chain reaction (RT-PCR) and Capillary electrophoresis technology.Data from the assay component ATG_CAR_TRANS was analyzed into 1 assay endpoint. This assay endpoint, ATG_CAR_TRANS, was analyzed in the positive analysis fitting direction relative to DMSO as the negative control and baseline of activity. Using a type of inducible reporter, measures of mRNA for gain-of-signal activity can be used to understand the reporter gene at the transcription factor-level as they relate to the gene NR1I3. Furthermore, this assay endpoint can be referred to as a primary readout, because this assay has produced multiple assay endpoints where this one serves a reporter gene function. To generalize the intended target to other relatable targets, this assay endpoint is annotated to the nuclear receptor intended target family, where the subfamily is non-steroidal.
Human liver HepG2 cells are transiently transfected with multiple reporter transcription units (MRTUs) in 6-well plates using FuGene 6 reagent (Roche; 3 ml FuGene/1 mg DNA). The MRTU constructs are regulated by a cis-regulating element (promoter). […] A major difference between the CIS and TRANS system is that in CIS activities of endogenous TFs are measured, whereas the TRANS assay evaluates changes in activities of exogenous, chimeric NR-Gal4 proteins. […] At the end of 24 hour incubation, total RNA was isolated using TriZol reagent (Invitrogen). The isolated RNA is then reverse-transcribed using oligo(dT) primer and Mo-MLV reverse transcriptase (Invitrogen) with DNAse I (Ambion) treatment for 30 min. The one-tenth of the produced cDNA was amplified by PCR using Taq DNA polymerase (Invitrogen) and two reporter sequence-specific primers. The PCR products were fluorescently labeled by primer extension with 6-arboxyfluorescein (6-FAM) 5'-labeled reporter sequence-specific primer (2 min at 95 C, 20 s at 68 C and 10 min at 72 C) and these products were digested with 5U of HpaI (New England Biolabs) for 2h at 37 C. The fragments were purified using Qiaquick PCR columns (Qiagen), analyzed on an ABI 3130xL genetic analyzer (Applied Biosystems) with peak positions identified by using a set of X-rhodamine (ROX)-labeled MapMarker1000 molecular weight standards (BioVentures). The raw capillary electrophoresis data was processed using Attagraph software (Attagene).

Nuclear receptor subfamily 1 group I member 3 (Homo sapiens), sequence (Q14994 whole entry, looked up): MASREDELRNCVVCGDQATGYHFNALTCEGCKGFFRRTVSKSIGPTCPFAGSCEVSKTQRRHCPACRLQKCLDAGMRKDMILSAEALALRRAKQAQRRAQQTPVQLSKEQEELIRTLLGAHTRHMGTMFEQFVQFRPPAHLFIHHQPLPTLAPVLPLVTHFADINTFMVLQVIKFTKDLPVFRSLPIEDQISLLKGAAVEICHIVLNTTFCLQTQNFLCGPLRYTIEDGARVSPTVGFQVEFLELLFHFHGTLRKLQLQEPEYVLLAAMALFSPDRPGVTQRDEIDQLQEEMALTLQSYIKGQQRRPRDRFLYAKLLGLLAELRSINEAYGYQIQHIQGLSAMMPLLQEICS

| SMILES | outcome | AC50 |
| --- | --- | --- |
| N#CCCCl | inactive |  |
| O=C1C=CC(=O)C=C1 | inactive |  |
| CC(C)c1ccc(O)cc1 | inactive |  |
| CN(N=O)c1ccccc1 | inactive |  |
| CC[N+](=O)[O-] | inactive |  |
| CC(O)CN(CC(C)O)CC(C)O (stereo not given) | inactive |  |
| CCOC(=O)C1OC1(C)c1ccccc1 (stereo not given) | inactive |  |
| [CH3][Sn]([CH3])([Cl])[Cl] | inactive |  |
| O=c1c2ccccc2c(=O)c2c1cc(Cl)c1[nH]c3c([nH]c12)c(Cl)cc1c(=O)c2ccccc2c(=O)c13 | inactive |  |
| CCc1cccc(C)c1N(C(=O)CCl)[C@@H](C)COC | inactive |  |
| CC(C)(Cl)Cl | inactive |  |
| CC1CCCC1.[C-]#[O+].[C-]#[O+].[C-]#[O+].[Mn] | inactive |  |
| C=CC(=O)OC | inactive |  |
| C[C@]12CC[C@H]3[C@@H](CC[C@@]45O[C@@H]4C(O)=C(C#N)C[C@]35C)[C@@H]1CC[C@@H]2O | inactive |  |
| Cc1ccccc1CCl | inactive |  |
| O=C1C(Cl)=C(Cl)C(=O)C(Cl)=C1Cl | inactive |  |
| CC(=O)/C=C/c1ccccc1 | inactive |  |
| CN(C)C(=O)C(c1ccccc1)c1ccccc1 | inactive |  |
| CC(C)CCCCCCCOP(=O)(Oc1ccccc1)Oc1ccccc1 | inactive |  |
| CCCC=NO | inactive |  |

| SMILES | outcome | AC50 |
| --- | --- | --- |
| CCCCOC(=O)CCC(=O)OCCCC | inactive |  |
| c1ccc(P(c2ccccc2)c2ccccc2)cc1 | inactive |  |
| [CH3][Sn]([Cl])([Cl])[Cl] | inactive |  |
| CCOP(=O)(OCC)Oc1ccc([N+](=O)[O-])cc1 | inactive |  |
| C=Cc1cccc(CCl)c1 | inactive |  |
| C=CCc1ccc(OC(=O)Cc2ccccc2)c(OC)c1 | inactive |  |
| CC(Cc1ccc(C(C)(C)C)cc1)CN1C[C@@H](C)O[C@@H](C)C1 (stereo not given in full) | inactive |  |
| CCCCCCCCCCCCCCCC[N+](C)(C)C | inactive |  |
| [Cl][Sb]([Cl])[Cl] | inactive |  |
| ClCC(Cl)Cl | inactive |  |
| N#CC(c1ccccc1)c1ccccc1 | inactive |  |
| O=[N+]([O-])C=Cc1ccccc1 | inactive |  |
| C=C(Cl)Cl | inactive |  |
| Oc1ccc(Cl)cc1 | inactive |  |
| ClC1=C(Cl)[C@]2(Cl)[C@@H]3[C@@H](Cl)[C@H](Cl)C[C@@H]3[C@@]1(Cl)C2(Cl)Cl | inactive |  |
| COc1cc(OC)nc(Oc2cccc(Oc3nc(OC)cc(OC)n3)c2C(=O)O)n1 | inactive |  |
| CCC(C)c1cc([N+](=O)[O-])cc([N+](=O)[O-])c1OC(=O)C=C(C)C (stereo not given) | inactive |  |
| CC(=O)C=Cc1ccccc1 | inactive |  |
| O=c1[nH]c(Cl)c(Cl)cc1Cl | inactive |  |
| Nc1c(Cl)c(Cl)c(Cl)c(Cl)c1Cl |  | 27.3 µM (active) |
